Assay results reported in PubChem BioAssay (Tox21).
Records with an inconclusive call do not appear. Calls of active or inactive are those of the source. Unless noted, calls follow the shape of the dose curve; as a rule, active = well fitted curve in the direction sought with a large enough effect in the repeat runs; inconclusive = weak or mixed curves; inactive = no such curve, though single readings can be large; an effect the other way counts as inactive or inconclusive.

What was measured:
[1] = qHTS assay for small molecule agonists of the p53 signaling pathway (AID 651631; calls by dose curve; also: nearly all actives have a fitted effect of over 15% in size)
In short: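 Fluorescence intensity from cleaved LiveBLAzer B/G substrate (2 h, room temperature) served as the signal. Beforehand, HCT-116 reporter cells bearing p53 response elements were treated 16 h at 37 °C with DMSO-dissolved compounds.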

[2] = qHTS assay for small molecules that induce genotoxicity in human embryonic kidney cells expressing luciferase-tagged ATAD5 (AID 651632); also: nearly all actives have a fitted effect of over 15% in size
In short: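 Cells were seeded at 2,000 per well, dosed with compound, and incubated 16 hr at 37C in 5% CO2. Luciferase activity was then quantified after a 30 min room-temperature incubation with Amplite.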

[3] = qHTS assay for small molecule agonists of the p53 signaling pathway - cell viability (AID 651633; calls by dose curve;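 also: p53RE-bla HCT reporter cells with a stable beta-lactamase p53 reporter; series mostly up to about 83 µM; nearly all actives have a fitted effect of over 30% in size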)
In short: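 p53RE-bla cells, seeded at 4,000 per well and rested 5 h at 37 C/5% CO2, received compounds in DMSO for 16 h at 37 C. CellTiter-Glo was then added, and luminescence was read after 30 min at room temperature to gauge cytotoxicity.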

[4] = qHTS assay for small molecules that induce genotoxicity in human embryonic kidney cells expressing luciferase-tagged ATAD5 - cell viability (AID 651634; calls by dose curve; also: nearly all actives have a fitted effect of over 25% in size)
In short: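 Cells (HEK293T, luciferase-tagged ATAD5) are seeded at 2,000 per well, dosed with compound or DMSO vehicle, and incubated 15.5 hr at 37C and 5% CO2. CellTiter-Fluor is added for 30 min before fluorescence is measured.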

[5] = qHTS assay for small molecule disruptors of the mitochondrial membrane potential - cell viability (AID 720634; calls by dose curve;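 also: human HepG2 liver cancer cells; series mostly up to about 83 µM; nearly all actives have a fitted effect of over 20% in size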)
In short: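 Cytotoxicity was measured by ATP quantitation in HepG2 wells that had first been treated with compound for 1 hr and stained with m-MPI dye; CellTiter-Glo incubation was 30 min at room temperature.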

[6] = qHTS assay for small molecule disruptors of the mitochondrial membrane potential (AID 720635)
In short: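 HepG2 cells (2,000/well) attached overnight at 37C, then took compound for 1 hr at 37C, 5% CO2. Mito-MPS dye was added for 30 min; fluorescence was read at 490/535 nm (monomers) and 540/590 nm (aggregates).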

[7] = qHTS assay to test for compound auto fluorescence at 590 nm (red) in HepG2 cells (AID 720674)
In short: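 Intrinsic compound fluorescence in the red window (Ex/Em 540/590 nm) is measured in attached HepG2 cells exposed for 1 hr, DMSO vehicle as baseline, benchmarked to Rose Bengal sodium.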

[8] = qHTS assay to test for compound auto fluorescence at 535 nm (green) in HepG2 cells (AID 720675)
[9] = qHTS assay to test for compound auto fluorescence at 460 nm (blue) in HEK293 cells (AID 720678)
In short: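 Auto fluorescence in the blue band was quantified as triamterene equivalency. HEK293 cells were seeded at 2,000/well, dosed after a 4-5 hr attachment, and kept overnight at 37C before the 405/460 nm reading.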

[10] = qHTS assay to test for compound auto fluorescence at 590 nm (red) in HEK293 cells (AID 720679)
In short: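 Autofluorescence equivalency to Rose Bengal sodium, 540/590nm, in HEK293 cells exposed overnight to 23 nL compound per well.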

[11] = qHTS assay to test for compound auto fluorescence at 535 nm (green) in HEK293 cells (AID 720680)
[12] = qHTS assay to test for compound auto fluorescence at 460 nm (blue) in HEK293 cell free culture (AID 720681)
In short: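 Test compounds were pinned into cell-free culture medium (DMEM with 10% FBS) and fluorescence was read directly at Ex/Em 405/460 nm. Signals were expressed as fluorescence equivalents of triamterene, with DMSO vehicle as control.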

[13] = qHTS assay to test for compound auto fluorescence at 535 nm (green) in HEK293 cell free culture (AID 720682)
In short: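 Intrinsic compound fluorescence is measured in culture medium containing 10% FBS, with excitation at 485 nm and detection at 535 nm, referenced to fluorescein.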

[14] = qHTS assay to test for compound auto fluorescence at 590 nm (red) in HEK293 cell free culture (AID 720683)
In short: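 Tox21 10K library compounds were pinned into cell-free DMEM with 10% FBS and fluorescence was read at excitation 540 nm. Activity is expressed as Rose Bengal sodium equivalency.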

[15] = qHTS assay to test for compound auto fluorescence at 590 nm (red) in HepG2 cell free culture (AID 720684)
In short: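 Ex 540 / Em 590 nm read of compound in cell-free MEM (10% FBS). Rose Bengal sodium reference.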

[16] = qHTS assay to test for compound auto fluorescence at 460 nm (blue) in HepG2 cell free culture (AID 720685)
In short: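 Cell-free plates of MEM plus 10% FBS received 23 nL compound or DMSO vehicle; blue-channel (405/460 nm) intensity scored against triamterene as reference fluorophore.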

[17] = qHTS assay to test for compound auto fluorescence at 535 nm (green) in HepG2 cell free culture (AID 720686)
[18] = qHTS assay to test for compound auto fluorescence at 460 nm (blue) in HepG2 cells (AID 720687)
In short: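 Cells (2,000/well in MEM with 10% FBS) attached overnight at 37 C, then were exposed to compound or DMSO for 1 hr at 37 C, 5% CO2. Fluorescence read at Ex/Em 405/460 nm, expressed as triamterene-equivalent signal.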

[19] = biological target: Glucocorticoid receptor (Homo sapiens) (UniProt P04150); test: qHTS assay to identify small molecule agonists of the glucocorticoid receptor (GR) signaling pathway (AID 720691; active = well fitted activation curve with a large enough effect in the signal ratio in the repeat runs, not every such curve was filed as active; the % refers to the signal ratio)
Chain of Glucocorticoid receptor (Homo sapiens) (P04150 whole entry, looked up): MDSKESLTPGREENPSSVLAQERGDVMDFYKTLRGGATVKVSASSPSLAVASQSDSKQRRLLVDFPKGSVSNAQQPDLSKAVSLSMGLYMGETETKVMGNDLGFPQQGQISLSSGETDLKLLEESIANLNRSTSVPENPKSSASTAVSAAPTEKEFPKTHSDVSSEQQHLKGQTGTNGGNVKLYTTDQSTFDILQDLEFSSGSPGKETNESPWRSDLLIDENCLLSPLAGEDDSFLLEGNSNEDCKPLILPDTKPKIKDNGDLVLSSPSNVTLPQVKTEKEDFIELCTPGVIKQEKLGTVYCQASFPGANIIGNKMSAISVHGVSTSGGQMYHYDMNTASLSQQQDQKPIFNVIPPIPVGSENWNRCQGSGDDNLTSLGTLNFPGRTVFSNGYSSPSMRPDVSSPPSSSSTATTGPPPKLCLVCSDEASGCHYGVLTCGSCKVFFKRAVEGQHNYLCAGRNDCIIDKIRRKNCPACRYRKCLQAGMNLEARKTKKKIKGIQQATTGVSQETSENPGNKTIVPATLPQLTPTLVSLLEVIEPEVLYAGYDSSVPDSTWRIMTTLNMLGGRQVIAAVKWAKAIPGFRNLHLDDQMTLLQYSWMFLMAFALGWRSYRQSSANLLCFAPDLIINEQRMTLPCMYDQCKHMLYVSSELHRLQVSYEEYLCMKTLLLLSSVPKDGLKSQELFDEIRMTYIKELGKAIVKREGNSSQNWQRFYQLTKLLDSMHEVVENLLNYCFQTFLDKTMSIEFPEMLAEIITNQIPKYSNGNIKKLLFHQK
In short: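 Steps: seed GR-bla HeLa cells, incubate 4 h at 37 C/5% CO2; pin-transfer DMSO-dissolved compounds; incubate 18 h at 37 C; add LiveBLAzer B/G FRET substrate; after 2 h at room temperature, measure fluorescence.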

[20] = biological target: Glucocorticoid receptor (Homo sapiens) (UniProt P04150); test: qHTS assay to identify small molecule antagonists of the glucocorticoid receptor (GR) signaling pathway (AID 720692; active = well fitted inhibition curve with a large enough effect in the signal ratio in the repeat runs, not every such curve was filed as active; the % refers to the signal ratio)
In short: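 Antagonism was scored as loss of dexamethasone-driven (5 nM final) reporter signal in HeLa cells bearing a glucocorticoid response element–beta-lactamase construct, after 18 h compound exposure at 37 C and 2 h FRET substrate loading.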

Measured: Potency

C=CCc1ccc(OC(=O)Cc2ccccc2)c(OC)c1
inactive: all assays above

O=C(NCNC(=O)NC1C(=O)NC(=O)N1CO)NC1C(=O)NC(=O)N1CO (stereo not drawn)
not listed: [7] | [14]
inactive: all other assays above

CCOc1cccc(C2(N3CCN(c4ccccc4)CC3)CCC(C)CC2)c1 (stereo not drawn)
not listed: [6] | [14]
inactive: all other assays above

CCCCCCCCP(=O)(O)O
not listed: [6] | [14] | [19]
inactive: all other assays above

COc1cc(CC(C)N)c(OC)cc1Br (stereo not drawn)
not listed: [7] | [9] | [19] | [20]
inactive: all other assays above

CC(O)CN1CCN(CC(=O)[O-])CCN(CC(=O)[O-])CCN(CC(=O)[O-])CC1.[Gd+3] (stereo not drawn)
not listed: [6] | [14]
inactive: all other assays above

COC1=CC(=O)O[C@@H](/C=C/c2ccc3c(c2)OCO3)C1
not listed: [6] | [19]
inactive: all other assays above

O=C(O)C(Cl)(Cl)Br
not listed: [6] | [15]
inactive: all other assays above
